Test results published in publication PMC7862700, “An all-to-all approach to the identification of sequence-specific readers for epigenetic DNA modifications on cytosine”.

Legend:
Experiment in all cases: DAPPL (digital affinity profiling via proximity ligation, sequencing); 10 mM Tris-HCl pH 7.5, 50 mM NaCl, 1 mM DTT, 4% glycerol, room temperature, 30 min; GST-TFs on glutathione beads, 16-mer random dsDNA library, 0.1% formaldehyde crosslink after washing; high values mean tight binding
Conditions in all cases: protein: recombinant; tags: N-terminal GST; dsDNA, one strand shown
FLI1 = target: T1, FLI1 (Homo sapiens, UniProt Q01543 1-452)
T1 sequence: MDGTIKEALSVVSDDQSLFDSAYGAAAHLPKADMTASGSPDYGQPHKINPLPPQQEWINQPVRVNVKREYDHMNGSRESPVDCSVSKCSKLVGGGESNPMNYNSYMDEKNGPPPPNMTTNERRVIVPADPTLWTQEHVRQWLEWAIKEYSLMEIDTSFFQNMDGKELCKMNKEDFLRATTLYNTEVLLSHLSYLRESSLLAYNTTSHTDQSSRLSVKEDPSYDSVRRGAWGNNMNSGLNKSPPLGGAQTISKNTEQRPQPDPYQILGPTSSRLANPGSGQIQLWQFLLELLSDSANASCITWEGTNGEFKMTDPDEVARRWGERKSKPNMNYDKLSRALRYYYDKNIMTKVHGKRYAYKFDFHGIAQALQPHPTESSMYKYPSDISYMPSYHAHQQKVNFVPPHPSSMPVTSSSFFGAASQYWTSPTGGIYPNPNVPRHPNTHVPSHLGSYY
How it was run: (§1)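 Human transcription factors fused to GST were expressed in yeast, captured on glutathione beads, given DNA barcodes and pooled with a GST-only negative control. Pools were incubated with 200 nmole of a 16-mer random double-stranded DNA library in Tris/NaCl/DTT/glycerol buffer at room temperature for 30 min. They were then washed, crosslinked with 0.1% formaldehyde, proximity-ligated (BsaI/T4 ligase, 1 h, 37 °C), PCR-amplified and sequenced on an Illumina NextSeq500. Binding signal is each 6-mer's read frequency for a factor divided by its frequency for the GST control.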

ELK1 = target: T2, ELK1 (Homo sapiens, UniProt P19419 1-428)
T2 sequence: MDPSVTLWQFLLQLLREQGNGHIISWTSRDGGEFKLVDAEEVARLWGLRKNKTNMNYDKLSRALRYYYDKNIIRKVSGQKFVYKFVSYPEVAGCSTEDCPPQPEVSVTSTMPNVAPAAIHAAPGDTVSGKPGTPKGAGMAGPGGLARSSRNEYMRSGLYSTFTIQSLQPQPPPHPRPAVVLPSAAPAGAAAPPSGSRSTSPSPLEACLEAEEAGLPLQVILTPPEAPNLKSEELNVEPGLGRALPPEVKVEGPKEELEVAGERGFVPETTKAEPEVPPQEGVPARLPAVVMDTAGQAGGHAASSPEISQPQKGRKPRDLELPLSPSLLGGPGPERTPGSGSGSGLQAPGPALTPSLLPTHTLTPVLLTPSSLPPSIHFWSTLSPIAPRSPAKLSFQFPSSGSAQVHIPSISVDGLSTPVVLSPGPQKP
How it was run: as §1

GABPA = target: T3, GABPA (Homo sapiens, UniProt Q06546 1-454)
T3 sequence: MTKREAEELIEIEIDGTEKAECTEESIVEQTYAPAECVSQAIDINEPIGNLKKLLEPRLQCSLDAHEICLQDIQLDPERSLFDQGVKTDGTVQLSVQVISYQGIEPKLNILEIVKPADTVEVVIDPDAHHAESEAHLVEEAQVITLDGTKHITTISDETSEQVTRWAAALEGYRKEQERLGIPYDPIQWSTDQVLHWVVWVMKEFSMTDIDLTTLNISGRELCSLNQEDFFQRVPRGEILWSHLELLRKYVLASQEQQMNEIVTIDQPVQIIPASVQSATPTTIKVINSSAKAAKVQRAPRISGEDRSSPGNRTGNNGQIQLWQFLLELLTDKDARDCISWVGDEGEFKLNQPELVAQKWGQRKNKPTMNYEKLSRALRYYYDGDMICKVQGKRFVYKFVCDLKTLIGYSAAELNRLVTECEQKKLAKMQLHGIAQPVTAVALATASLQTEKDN
How it was run: as §1

ERG = target: T4, ERG (Homo sapiens, UniProt P11308 1-479)
T4 sequence: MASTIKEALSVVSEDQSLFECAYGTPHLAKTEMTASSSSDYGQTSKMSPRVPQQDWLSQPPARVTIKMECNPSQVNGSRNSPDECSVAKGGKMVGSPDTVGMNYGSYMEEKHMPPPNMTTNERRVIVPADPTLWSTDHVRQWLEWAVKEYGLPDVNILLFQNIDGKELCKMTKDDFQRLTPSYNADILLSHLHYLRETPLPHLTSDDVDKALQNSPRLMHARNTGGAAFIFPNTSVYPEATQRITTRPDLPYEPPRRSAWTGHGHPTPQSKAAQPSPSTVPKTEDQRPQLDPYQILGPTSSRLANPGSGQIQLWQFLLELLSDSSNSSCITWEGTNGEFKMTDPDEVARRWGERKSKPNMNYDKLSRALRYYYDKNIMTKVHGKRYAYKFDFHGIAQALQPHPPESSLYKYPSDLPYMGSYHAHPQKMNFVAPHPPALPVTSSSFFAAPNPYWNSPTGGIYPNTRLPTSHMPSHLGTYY
How it was run: as §1

ELF1 = ELF1 (Homo sapiens, UniProt P32519 1-619)
Chain of ELF1 (P32519 whole entry): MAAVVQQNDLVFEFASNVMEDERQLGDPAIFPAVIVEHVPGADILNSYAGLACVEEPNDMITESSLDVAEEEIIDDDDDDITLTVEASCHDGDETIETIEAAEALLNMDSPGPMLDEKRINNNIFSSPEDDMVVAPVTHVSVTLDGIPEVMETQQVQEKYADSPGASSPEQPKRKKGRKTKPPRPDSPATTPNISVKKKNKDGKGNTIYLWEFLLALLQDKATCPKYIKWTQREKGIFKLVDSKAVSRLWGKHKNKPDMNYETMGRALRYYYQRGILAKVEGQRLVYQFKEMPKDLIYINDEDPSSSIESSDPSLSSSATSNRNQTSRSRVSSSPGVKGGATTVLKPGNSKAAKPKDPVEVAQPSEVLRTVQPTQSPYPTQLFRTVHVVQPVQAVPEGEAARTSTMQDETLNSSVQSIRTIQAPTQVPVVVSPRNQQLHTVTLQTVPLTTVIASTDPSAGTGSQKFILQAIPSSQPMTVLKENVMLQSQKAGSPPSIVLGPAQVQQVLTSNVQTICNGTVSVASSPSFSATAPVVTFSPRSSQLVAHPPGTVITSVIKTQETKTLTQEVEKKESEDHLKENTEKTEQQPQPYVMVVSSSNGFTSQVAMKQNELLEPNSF
How it was run: as §1

EHF = target: T5, EHF (Homo sapiens, UniProt Q9NZC4 1-300)
T5 sequence: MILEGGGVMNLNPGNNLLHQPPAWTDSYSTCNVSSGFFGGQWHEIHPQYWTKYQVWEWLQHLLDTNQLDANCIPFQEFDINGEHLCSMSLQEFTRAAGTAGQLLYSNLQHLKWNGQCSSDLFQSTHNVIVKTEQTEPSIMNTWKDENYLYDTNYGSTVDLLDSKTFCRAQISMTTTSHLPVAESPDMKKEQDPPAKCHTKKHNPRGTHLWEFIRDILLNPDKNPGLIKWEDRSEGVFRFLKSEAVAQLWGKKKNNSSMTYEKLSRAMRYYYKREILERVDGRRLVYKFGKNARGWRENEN
How it was run: as §1

SPI1 = SPI1 (Homo sapiens, UniProt P17947 1-270)
How it was run: as §1

SPIB = SPIB (Homo sapiens, UniProt Q01892 1-262)
Chain of SPIB (Q01892 whole entry): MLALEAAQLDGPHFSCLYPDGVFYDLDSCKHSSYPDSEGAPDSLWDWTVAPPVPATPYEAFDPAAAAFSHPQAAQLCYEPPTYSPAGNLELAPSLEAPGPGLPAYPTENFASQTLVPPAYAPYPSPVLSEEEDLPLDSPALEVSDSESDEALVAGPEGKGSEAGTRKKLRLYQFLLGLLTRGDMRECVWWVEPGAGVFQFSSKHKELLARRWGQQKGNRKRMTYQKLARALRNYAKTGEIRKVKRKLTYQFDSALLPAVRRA
How it was run: as §1

ELK3 = target: T6, ELK3 (Homo sapiens, UniProt P41970 1-407)
T6 sequence: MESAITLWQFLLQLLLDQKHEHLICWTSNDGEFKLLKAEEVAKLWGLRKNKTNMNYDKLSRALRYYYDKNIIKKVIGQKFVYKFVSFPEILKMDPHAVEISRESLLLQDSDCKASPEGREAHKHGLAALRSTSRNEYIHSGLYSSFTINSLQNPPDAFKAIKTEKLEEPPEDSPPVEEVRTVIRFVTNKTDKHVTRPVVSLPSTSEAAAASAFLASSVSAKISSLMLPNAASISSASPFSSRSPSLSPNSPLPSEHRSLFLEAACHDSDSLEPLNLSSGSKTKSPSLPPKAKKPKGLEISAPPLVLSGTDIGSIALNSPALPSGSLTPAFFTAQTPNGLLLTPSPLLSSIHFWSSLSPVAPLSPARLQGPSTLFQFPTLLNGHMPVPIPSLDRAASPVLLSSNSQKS
How it was run: as §1

Row | Sequence | binding signal (FLI1) | binding signal (ELK1) | binding signal (GABPA) | binding signal (ERG) | binding signal (ELF1) | binding signal (EHF) | binding signal (SPI1) | binding signal (SPIB) | binding signal (ELK3)
1 | TCCACT | 1.47 fold enrichment (6-mer frequency, TF over GST control) | 1.52 fold enrichment (6-mer frequency, TF over GST control) | 1.51 fold enrichment (6-mer frequency, TF over GST control) | 1.54 fold enrichment (6-mer frequency, TF over GST control) | 1.5 fold enrichment (6-mer frequency, TF over GST control) | 1.36 fold enrichment (6-mer frequency, TF over GST control) | 1.5 fold enrichment (6-mer frequency, TF over GST control) | 1.39 fold enrichment (6-mer frequency, TF over GST control) | 1.49 fold enrichment (6-mer frequency, TF over GST control)
2 | CCAACA | 1.06 fold enrichment (6-mer frequency, TF over GST control) | 1.11 fold enrichment (6-mer frequency, TF over GST control) | 1.09 fold enrichment (6-mer frequency, TF over GST control) | 1 fold enrichment (6-mer frequency, TF over GST control) | 1.04 fold enrichment (6-mer frequency, TF over GST control) | 1.12 fold enrichment (6-mer frequency, TF over GST control) | 1.01 fold enrichment (6-mer frequency, TF over GST control) | 1.01 fold enrichment (6-mer frequency, TF over GST control) | 1.03 fold enrichment (6-mer frequency, TF over GST control)
3 | CTTGGC | 1.19 fold enrichment (6-mer frequency, TF over GST control) | 1.23 fold enrichment (6-mer frequency, TF over GST control) | 1.25 fold enrichment (6-mer frequency, TF over GST control) | 1.12 fold enrichment (6-mer frequency, TF over GST control) | 1.14 fold enrichment (6-mer frequency, TF over GST control) | 1.22 fold enrichment (6-mer frequency, TF over GST control) | 1.18 fold enrichment (6-mer frequency, TF over GST control) | 1.2 fold enrichment (6-mer frequency, TF over GST control) | 1.18 fold enrichment (6-mer frequency, TF over GST control)
4 | CAACTA | 1.24 fold enrichment (6-mer frequency, TF over GST control) | 1.31 fold enrichment (6-mer frequency, TF over GST control) | 1.37 fold enrichment (6-mer frequency, TF over GST control) | 1.3 fold enrichment (6-mer frequency, TF over GST control) | 1.38 fold enrichment (6-mer frequency, TF over GST control) | 1.27 fold enrichment (6-mer frequency, TF over GST control) | 1.28 fold enrichment (6-mer frequency, TF over GST control) | 1.24 fold enrichment (6-mer frequency, TF over GST control) | 1.25 fold enrichment (6-mer frequency, TF over GST control)
5 | TCACAT | 1.23 fold enrichment (6-mer frequency, TF over GST control) | 1.25 fold enrichment (6-mer frequency, TF over GST control) | 1.23 fold enrichment (6-mer frequency, TF over GST control) | 1.29 fold enrichment (6-mer frequency, TF over GST control) | 1.32 fold enrichment (6-mer frequency, TF over GST control) | 1.27 fold enrichment (6-mer frequency, TF over GST control) | 1.32 fold enrichment (6-mer frequency, TF over GST control) | 1.19 fold enrichment (6-mer frequency, TF over GST control) | 1.24 fold enrichment (6-mer frequency, TF over GST control)
6 | TGGCAC | 1.19 fold enrichment (6-mer frequency, TF over GST control) | 1.23 fold enrichment (6-mer frequency, TF over GST control) | 1.15 fold enrichment (6-mer frequency, TF over GST control) | 1.27 fold enrichment (6-mer frequency, TF over GST control) | 1.09 fold enrichment (6-mer frequency, TF over GST control) | 1.26 fold enrichment (6-mer frequency, TF over GST control) | 1.14 fold enrichment (6-mer frequency, TF over GST control) | 1.18 fold enrichment (6-mer frequency, TF over GST control) | 1.17 fold enrichment (6-mer frequency, TF over GST control)
7 | ACCATA | 1.2 fold enrichment (6-mer frequency, TF over GST control) | 1.16 fold enrichment (6-mer frequency, TF over GST control) | 1.12 fold enrichment (6-mer frequency, TF over GST control) | 1.19 fold enrichment (6-mer frequency, TF over GST control) | 1.16 fold enrichment (6-mer frequency, TF over GST control) | 1.12 fold enrichment (6-mer frequency, TF over GST control) | 1.13 fold enrichment (6-mer frequency, TF over GST control) | 1.19 fold enrichment (6-mer frequency, TF over GST control) | 1.22 fold enrichment (6-mer frequency, TF over GST control)
8 | ATAATT | 1.31 fold enrichment (6-mer frequency, TF over GST control) | 1.38 fold enrichment (6-mer frequency, TF over GST control) | 1.38 fold enrichment (6-mer frequency, TF over GST control) | 1.4 fold enrichment (6-mer frequency, TF over GST control) | 1.27 fold enrichment (6-mer frequency, TF over GST control) | 1.37 fold enrichment (6-mer frequency, TF over GST control) | 1.28 fold enrichment (6-mer frequency, TF over GST control) | 1.39 fold enrichment (6-mer frequency, TF over GST control) | 1.42 fold enrichment (6-mer frequency, TF over GST control)
